Results filed as inconclusive are left out. Unmarked numbers belong to inactive results. Active and inactive are the calls of the source. The call rests on the fitted dose curve; in most records, active means well fitted curve in the direction sought with a large enough effect; inconclusive means small, poorly fitted or top-dose-only effect, or another doubt; inactive means no such curve, though single readings can be large; an effect the other way counts as inactive or inconclusive.
Assays:
[1] = BET inhibitor-based combinations targeting novel dependencies in MECOM-rearranged (r) AML: SET-2 cell line (AID 2202231); details: SET-2 AML cells viability, CellTiter-Glo luminescence, 48 h; viability: active compounds read low, concentration not given here; further: nearly all actives have a fitted effect of over 35% in size;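 on viability: plate controls were DMSO treated cells for no effect and wells without cells for full effect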
In short: (§1)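 Readout: CellTiter-Glo luminescence. Exposure: 48 h, 11 concentrations, 500 cells/well. Metric: AUC and within-line Z-AUC after DMSO/empty-well normalization.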

[2] = BET inhibitor-based combinations targeting novel dependencies in MECOM-rearranged (r) AML: OCI-AML3 cell line (AID 2202232); details: Potency: OCI-AML3 viability; further: nearly all actives have a fitted effect of over 35% in size
In short: as §1

[3] = BET inhibitor-based combinations targeting novel dependencies in MECOM-rearranged (r) AML: HNT-34 cell line (AID 2202234); further: nearly all actives have a fitted effect of over 35% in size
In short: (§2)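 Seeding density was 500 cells/well, and drug exposure lasted 48 hr under standard culture conditions. Read-out used CellTiter-Glo reagent with a 15 min room-temperature incubation before luminescence measurement; AUC and Z-AUC summarize the normalized responses.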

[4] = BET inhibitor-based combinations targeting novel dependencies in MECOM-rearranged (r) AML: UCSD-AML1 cell line (AID 2202235); further: nearly all actives have a fitted effect of over 40% in size
In short: as §2

[5] = BET inhibitor-based combinations targeting novel dependencies in MECOM-rearranged (r) AML: AML-191 cell line (AID 2202236; further: nearly all actives have a fitted effect of over 35% in size)
In short: as §1

[6] = BET inhibitor-based combinations targeting novel dependencies in MECOM-rearranged (r) AML: AML-194 cell line (AID 2202237; further: nearly all actives have a fitted effect of over 40% in size)
In short: as §1
Potency means the concentration at half of the fitted maximal effect.

Structure (SMILES): CCN(CC)CCNc1ccc(C)c2sc3ccccc3c(=O)c12
- Potency [1]: 18.6 µM (active)
- Potency [2]: 14.8 µM (active)
- Potency [3]: 16.6 µM (active)
- Potency [4]: 16600 nM (active)
- Potency [5]: 16.6 µM (active)
- Potency [6]: 16.6 µM (active)

Structure (SMILES): COc1cc2c3c(n(CCCn4ccnc4)c(=O)c2cc1OC)-c1cc2c(cc1C3=O)OCO2
- Potency [1]: 0.0372 µM (active)
- Potency [2]: 0.0372 µM (active)
- Potency [3]: 0.0263 µM (active)
- Potency [4]: 20.9 nM (active)
- Potency [5]: 0.0332 µM (active)

Structure (SMILES): Cc1oc(=O)oc1CN1CCN(c2cc3c(cc2F)c(=O)c(C(=O)O)c2n3C(C)S2)CC1 (stereo not drawn)
- viability [1]: 116%
- Potency [2]: inactive
- Potency [3]: inactive
- Potency [4]: inactive
- Potency [5]: inactive
- Potency [6]: inactive

Structure (SMILES): CNC(=O)c1c(C)oc2cc(Oc3ncnc4cc(OC)c(OC)cc34)ccc12
- viability [1]: 116%
- Potency [2]: inactive
- Potency [3]: inactive
- Potency [4]: inactive
- Potency [5]: inactive
- Potency [6]: inactive

Structure (SMILES): O=C1Cc2cc(C(=O)NC3C[C@H]4CC[C@@H](C3)N4S(=O)(=O)CC3CCN(CCCC(F)(F)F)CC3)c(Cl)cc2N1 (stereo partly drawn)
- viability [1]: 107%
- Potency [2]: inactive
- Potency [3]: inactive
- Potency [4]: inactive
- Potency [5]: inactive
- Potency [6]: inactive

Structure (SMILES): C=CC(=O)N1CCc2ccc(-n3c(=O)ccc4cnc5ccc(-c6cnn(C)c6)cc5c43)cc21
- Potency [1]: 0.456 µM (active)
- Potency [2]: 0.363 µM (active)
- Potency [3]: 0.407 µM (active)
- Potency [4]: 229 nM (active)
- Potency [5]: 0.812 µM (active)
- Potency [6]: 0.574 µM (active)

Structure (SMILES): C=CCN1C[C@H](C(=O)N(CCCN(C)C)C(=O)NCC)CC2c3cccc4[nH]cc(c34)C[C@H]21 (stereo partly drawn)
- viability [1]: 115%
- Potency [2]: 10.5 µM (active)
- Potency [3]: inactive
- Potency [4]: inactive
- Potency [5]: inactive
- Potency [6]: inactive

Structure (SMILES): O=C1CC[C@H](N2Cc3c(OCc4ccc(CN5CCOCC5)cc4)cccc3C2=O)C(=O)N1
- viability [1]: 102%
- Potency [2]: inactive
- Potency [3]: inactive
- Potency [6]: inactive

Structure (SMILES): CC(=O)O/N=C1\C(=O)N(Cc2cc(Cl)ccc2Cl)c2ccc(Cl)cc21
- Potency [1]: 9.34 µM (active)
- Potency [2]: 13.2 µM (active)
- Potency [3]: 2.95 µM (active)
- Potency [5]: 2.35 µM (active)
- Potency [6]: 2.63 µM (active)

Structure (SMILES): CO[C@H]1/C=C\C=C(\C)C(=O)NC2=CC(=O)C(NCCN(C)C)=C(C[C@@H](C)C[C@H](OC)[C@H](O)[C@@H](C)/C=C(/C)[C@@H]1OC(N)=O)C2=O
- Potency [1]: 2.95 µM (active)
- Potency [2]: 0.118 µM (active)
- Potency [3]: 0.417 µM (active)
- Potency [4]: 296 nM (active)
- Potency [5]: 1.05 µM (active)
- Potency [6]: 0.662 µM (active)

Structure (SMILES): CNC(=O)CCc1cc(-c2ccc(-c3ccc(C(F)(F)F)cc3)cc2)n(-c2ccc(N3CCNCC3)cc2)n1
- Potency [1]: 7.42 µM (active)
- Potency [2]: 5.9 µM (active)
- Potency [3]: 8.33 µM (active)
- Potency [5]: 5.9 µM (active)
- Potency [6]: 7.42 µM (active)

Structure (SMILES): COc1cc(NS(C)(=O)=O)ccc1Nc1c2ccccc2nc2ccccc12
- Potency [1]: 2.09 µM (active)
- Potency [2]: 0.372 µM (active)
- Potency [3]: 0.372 µM (active)
- Potency [4]: 417 nM (active)
- Potency [5]: 0.742 µM (active)
- Potency [6]: 0.742 µM (active)

Structure (SMILES): CO[C@@]12[C@H](COC(N)=O)C3=C(C(=O)C(C)=C(N)C3=O)N1C[C@@H]1N[C@@H]12
- viability [1]: 95%
- Potency [2]: inactive
- Potency [3]: inactive
- Potency [4]: inactive
- Potency [5]: inactive
- Potency [6]: inactive

Structure (SMILES): CCS(=O)(=O)N1CCC(C(C)n2c(C)c(C(=O)NCc3c(OC)cc(C)[nH]c3=O)c3ccccc32)CC1 (stereo not drawn)
- viability [1]: 108%
- Potency [2]: inactive
- Potency [3]: inactive
- Potency [5]: inactive
- Potency [6]: inactive

Structure (SMILES): Nc1nc(Nc2ccc3c(c2)CC[C@@H](N2CCCC2)CC3)nn1-c1cc2c(nn1)-c1ccccc1CCC2
- Potency [1]: 23.5 µM (active)
- Potency [2]: 18.6 µM (active)
- Potency [3]: 7.42 µM (active)
- Potency [4]: 18600 nM (active)
- Potency [5]: 18.6 µM (active)

Structure (SMILES): COc1cc(C)[nH]c(=O)c1CN1CCc2c(Cl)cc([C@H](OC)C3COC3)c(Cl)c2C1=O
- viability [1]: 112%
- Potency [2]: inactive
- Potency [3]: inactive
- Potency [4]: inactive
- Potency [5]: inactive
- Potency [6]: inactive

Structure (SMILES): CCc1c(C(=O)NNC(=O)[C@@H](O)c2cc(F)cc(F)c2)ccc(O)c1C
- viability [1]: 97.8%
- Potency [2]: inactive
- Potency [3]: inactive
- Potency [4]: 7420 nM (active)
- Potency [5]: inactive
- Potency [6]: inactive

Structure (SMILES): COc1cc(N2CCN(C)CC2)ccc1Nc1ncc2c(n1)N(C)c1ccccc1C(=O)N2C
- Potency [1]: 16.6 µM (active)
- Potency [2]: 2.35 µM (active)
- Potency [3]: 16.6 µM (active)
- Potency [5]: 18.6 µM (active)
- Potency [6]: 20.9 µM (active)

Structure (SMILES): CCC[C@@H]1C[C@@H](C(=O)N[C@@H]([C@H]2O[C@H](SC)[C@H](O)[C@@H](O)[C@H]2O)[C@H](C)Cl)N(C)C1
- viability [1]: 110%
- Potency [2]: inactive
- Potency [3]: inactive
- Potency [4]: inactive
- Potency [5]: inactive
- Potency [6]: inactive

Structure (SMILES): COc1cc(-c2cn(C)c(=O)c3cnccc23)cc(OC)c1CN(C)C
- viability [1]: 106%
- Potency [2]: 4.68 µM (active)
- Potency [3]: inactive
- Potency [4]: inactive
- Potency [5]: inactive
- Potency [6]: inactive

Structure (SMILES): CC1(C)O[C@@H]2C[C@H]3[C@@H]4C[C@H](F)C5=CC(=O)C=C[C@]5(C)[C@@]4(F)[C@@H](O)C[C@]3(C)[C@]2(C(=O)CO)O1
- viability [1]: 113%
- Potency [2]: inactive
- Potency [3]: inactive
- Potency [4]: inactive
- Potency [5]: inactive
- Potency [6]: inactive

Reference: PubChem BioAssay (NCATS)
